Calls of active or inactive are those of the source. Unless noted, no rule for the calls is given here.
How the values were obtained:
[1] = HepG2 liver cancer cell viability effects, profiling panel, resazurin fluorescence, 24 h, PK04 Diversity Set (AID 1172); details: higher = more signal; also: test concentration not given here
[2] = basal S. cerevisiae growth modulation, no modifier, primary screen, OD600, strain BY4716, 24 h, basal condition (AID 1173); details: OD600, 24 h, higher = more signal, called active from +8 up or from −8 down
[3] = MM1S myeloma cell viability, profiling panel, resazurin fluorescence, basal, 24 h, PK04 Diversity Set (AID 1174); details: higher = more signal, called active from +8 up or from −8 down;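 also: MM1S multiple myeloma cell line; test concentration not given here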
[4] = target: Dihydroorotate dehydrogenase (quinone), mitochondrial (Plasmodium falciparum (isolate 3D7)) (UniProt Q08210); test: PfDHODH enzyme inhibitors, primary screen, biochemical, C-terminal His tag, absorbance 600 nm (AID 1175); details: DCIP absorbance 600 nm, higher = more signal, called active from +8 up or from −8 down;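 also: recombinant parasite enzyme with a five histidine tag at its C terminus; test concentration not given here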
[5] = P. aeruginosa biofilm formation inhibitors, primary screen, strain PAO1, LB-PBS medium, absorbance 600 nm (AID 1176); also: test concentration not given here; details: P. aeruginosa PAO1 growth/biofilm, A600, 12 h; higher = more signal
[6] = S. cerevisiae RM11-1a growth modifiers, primary screen, strain RM11-1a, OD600, basal, 24 h (AID 1177); details: OD600, 24 h, higher = more signal, called active from +8 up or from −8 down;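 also: cultures grown under basal conditions with no added stressor; test concentration not given here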
[7] = E. coli acrAB mutant growth effects, primary screen, E. coli filamentation inducers, strain DRC39, OD650, 24 h (AID 1178); details: higher = more signal, called active from +8 up or from −8 down;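 also: growth measured as culture turbidity by optical density at 650 nm; test concentration not given here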
[8] = E. coli acrAB mutant growth effects, primary screen, E. coli filamentation inducers, strain DRC39, OD650, 48 h (AID 1179);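 also: screen aims at cell division blockers that make cells filament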; details: E. coli DRC39 delta-acrAB growth, higher = more signal, called active from +8 up or from −8 down
[9] = RPMI8226 myeloma cell viability, profiling panel, resazurin fluorescence, basal, 24 h, PK04 Diversity Set (AID 1180); details: higher = more signal;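 also: RPMI8826 multiple myeloma cell line at 5000 cells per well; test concentration not given here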
[10] = target: E3 ubiquitin-protein ligase XIAP (Homo sapiens) (UniProt P98170); test: XIAP binders, primary screen, biophysical, small-molecule microarray, fluorescence 635 nm (AID 1181); details: small-molecule microarray binding, higher = more signal;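 also: score merges 667 nm emission and signal to noise over triplicate slides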
Sequence of E3 ubiquitin-protein ligase XIAP (Homo sapiens) (P98170 whole entry, looked up): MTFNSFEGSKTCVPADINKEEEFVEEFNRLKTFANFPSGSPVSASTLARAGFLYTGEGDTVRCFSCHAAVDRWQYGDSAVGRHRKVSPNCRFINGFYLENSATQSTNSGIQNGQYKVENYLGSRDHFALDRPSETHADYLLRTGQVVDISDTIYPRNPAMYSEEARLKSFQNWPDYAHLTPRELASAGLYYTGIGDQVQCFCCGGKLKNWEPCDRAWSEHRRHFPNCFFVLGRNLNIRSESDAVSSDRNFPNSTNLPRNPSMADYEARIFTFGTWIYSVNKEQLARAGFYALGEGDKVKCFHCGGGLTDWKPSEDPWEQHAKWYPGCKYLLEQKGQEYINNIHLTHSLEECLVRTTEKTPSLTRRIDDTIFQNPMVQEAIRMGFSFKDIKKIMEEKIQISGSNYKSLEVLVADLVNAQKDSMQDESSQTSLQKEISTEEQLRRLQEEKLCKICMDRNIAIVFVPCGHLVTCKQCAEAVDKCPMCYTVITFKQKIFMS

Sequence of Dihydroorotate dehydrogenase (quinone), mitochondrial (Plasmodium falciparum (isolate 3D7)) (Q08210 whole entry, looked up): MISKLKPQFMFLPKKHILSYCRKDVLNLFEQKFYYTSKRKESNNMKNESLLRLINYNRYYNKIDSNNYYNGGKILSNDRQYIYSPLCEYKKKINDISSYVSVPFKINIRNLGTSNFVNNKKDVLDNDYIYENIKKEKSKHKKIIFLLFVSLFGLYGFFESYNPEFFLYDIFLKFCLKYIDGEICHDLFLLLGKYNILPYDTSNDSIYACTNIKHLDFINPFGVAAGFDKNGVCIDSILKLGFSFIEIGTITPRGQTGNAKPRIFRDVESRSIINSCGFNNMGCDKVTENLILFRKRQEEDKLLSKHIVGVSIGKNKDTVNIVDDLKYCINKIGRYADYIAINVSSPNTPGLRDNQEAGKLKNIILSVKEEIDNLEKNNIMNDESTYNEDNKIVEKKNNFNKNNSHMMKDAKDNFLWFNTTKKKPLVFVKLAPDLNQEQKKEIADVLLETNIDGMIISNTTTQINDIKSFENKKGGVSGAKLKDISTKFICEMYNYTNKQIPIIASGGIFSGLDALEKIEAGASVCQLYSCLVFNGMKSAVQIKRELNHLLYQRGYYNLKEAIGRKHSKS

SMILES	z-score [1]	z-score [2]	z-score [3]	composite z-score [4]	z-score [5]	z-score [6]	z-score [7]	z-score [8]	z-score [9]	composite z-score [10]
O=C1[C@H]2[C@H]3[C@H](O)[C@H](O)CC(=NO[C@@H]4O[C@H](CO)[C@@H](O)[C@H](O)[C@H]4O)[C@@H]3CC[C@H]2C(=O)N1c1cccc(Oc2ccccc2)c1	0.647	0.0857 (inactive)	-0.602 (inactive)	-0.111 (inactive)	-0.343 (inactive)	0.0867 (inactive)	-0.492 (inactive)	-0.961 (inactive)	0.279	-0.124
COC(=O)[C@H](C)NC(=O)CCC1CC(OC(=O)NCc2ccc3c(c2)OCO3)CC2(CCCC(COC(=O)NCCc3ccc(Cl)cc3)O2)O1 (stereo not given in full)	0.388	0.515 (inactive)	-0.682 (inactive)	0.0925 (inactive)	-0.965 (inactive)	0.88 (inactive)	0.616 (inactive)	-0.729 (inactive)	0.0968	-0.0559
C=CC[C@@H]1C=C[C@H](ON=C[C@@H](NS(=O)(=O)c2ccc(C)cc2)[C@H](C)C=CCC(=O)OC)[C@@H](CO)O1	-0.71	0.071 (inactive)	-0.681 (inactive)	-0.383 (inactive)	0.0525 (inactive)	-0.0257 (inactive)	-0.251 (inactive)	0.119 (inactive)	-0.422	-0.231
CC(=O)OC[C@H]1O[C@H](CC=NOC(C)CN2CCCCc3nc(C)c(C)cc32)C=C[C@@H]1OC(C)=O (stereo not given in full)	0.351	0.515 (inactive)	0.535 (inactive)	-0.582 (inactive)	-0.266 (inactive)	0.575 (inactive)	0.132 (inactive)	-0.269 (inactive)	0.46	0.23
CCOC(=O)CCN1C(=O)[C@H]2[C@H]3[C@H](O)[C@H](O)CC(=NO[C@@H]4O[C@H](CO)[C@@H](O)[C@H](O)[C@H]4O)[C@H]3CC[C@H]2C1=O	-0.228	0.87 (inactive)	-0.433 (inactive)	0.29 (inactive)	-0.483 (inactive)	-0.402 (inactive)	-0.739 (inactive)	-0.0907 (inactive)	-0.162	0.106
CCOC(=O)[C@H](Cc1ccccc1)NC(=O)CCC1CC(OC(=O)NCc2cccc3ccccc23)CC2(CCCC(COC(=O)NCc3ccc4c(c3)OCO4)O2)O1 (stereo not given in full)	-0.0973	-0.552 (inactive)	-0.082 (inactive)	-0.929 (inactive)	-0.373 (inactive)	-0.131 (inactive)	1.56 (inactive)	1.41 (inactive)	0.922	-0.209
CC(C)=CCCC(C)=CCON=C1C[C@@H](O)[C@@H](O)[C@@H]2[C@@H]3C(=O)N(C4CCCCC4)C(=O)[C@@H]3CC[C@H]12	-0.346	-0.339 (inactive)	-2.69 (inactive)	0.235 (inactive)	-0.437 (inactive)	0.577 (inactive)	0.354 (inactive)	0.683 (inactive)	-1.7	-0.111
C[C@H]1CC[C@H]2C(=O)N[C@H](Cc3ccccc3)C(=O)N2[C@@H]1c1ccccc1	-0.69	-0.512 (inactive)	-0.322 (inactive)	0.868 (inactive)	-0.327 (inactive)	0.0033 (inactive)	0.718 (inactive)	0.295 (inactive)	-0.142	-0.24
COC(=O)[C@@H]1CC[C@H](C)[C@@H](c2ccc(Br)cc2)N1C[C@H](O)CN=[N+]=[N-]	-0.413	-6.28 (inactive)	-0.666 (inactive)	0.294 (inactive)	1.09 (inactive)	0.347 (inactive)	-0.78 (inactive)	-1.18 (inactive)	0.385	-0.122
COC(=O)[C@H](C)NC(=O)CCC1CC(OC(=O)NCc2cccc3ccccc23)CC2(CCCC(COC(=O)NCCc3ccccc3OC)O2)O1 (stereo not given in full)	-0.0725	0.526 (inactive)	-0.232 (inactive)	0.325 (inactive)	0.639 (inactive)	1.61 (inactive)	0.642 (inactive)	-0.0569 (inactive)	-0.472	0.0932
CCOC(=O)[C@H](Cc1ccccc1)NC(=O)CCC1CC(OC(=O)NCc2cccc3ccccc23)CC2(CCCC(COC(=O)NCC3CCCCC3)O2)O1 (stereo not given in full)	1.21	-0.424 (inactive)	1.43 (inactive)	-0.105 (inactive)	0.143 (inactive)	-0.104 (inactive)	-0.475 (inactive)	0.481 (inactive)	0.0833	0.0424
C[C@@H]1CC[C@H]2C(=O)O[C@@H](CN=[N+]=[N-])CN2[C@H]1c1ccc(Br)cc1	-0.607	-3.55 (inactive)	-0.74 (inactive)	5.24 (inactive)	-0.446 (inactive)	4.32 (inactive)	0.31 (inactive)	-1.66 (inactive)	-4.06	-0.0421
COC(=O)C1=C(C)N(Cc2ccccc2)C2=C3C(=O)OCC[C@@H]3[C@@](O)(C(=O)OC)C(=O)N2[C@@H]1c1ccccc1	1.11	-0.319 (inactive)	-1.3 (inactive)	0.524 (inactive)	-0.458 (inactive)	0.681 (inactive)	0.933 (inactive)	0.575 (inactive)	-0.0018	-0.0931
CC(=O)OC[C@H]1O[C@@H](ON=C2[C@H]3CCn4c(=O)n(-c5ccccc5)c(=O)n4[C@H]3[C@H](O)[C@@H]3O[C@H]23)[C@H](OC(C)=O)[C@@H](OC(C)=O)[C@@H]1OC(C)=O	-0.779	-0.499 (inactive)	-0.718 (inactive)	-1.44 (inactive)	-0.443 (inactive)	-0.184 (inactive)	0.435 (inactive)	0.381 (inactive)	-1.1	-0.174
CC(C)=NOC[C@@H](O)[C@H]1O[C@@H]2OC(C)(C)O[C@@H]2[C@H]1O	-0.831	-0.0545 (inactive)	-0.369 (inactive)	0.759 (inactive)	-0.443 (inactive)	0.0762 (inactive)	0.757 (inactive)	0.704 (inactive)	-0.686	-0.389
COCCNC(=O)OCC1CCCC2(CC(OC(=O)NCc3cccc4ccccc34)CC(CCC(=O)N[C@@H](C)C(=O)OC)O2)O1 (stereo not given in full)	1.77	-0.0524 (inactive)	0.343 (inactive)	0.124 (inactive)	-0.303 (inactive)	1.36 (inactive)	0.17 (inactive)	0.812 (inactive)	0.79	-0.0999
CC(CCN1CCCc2nc(C)c(C)cc21)=NO[C@H](C)c1cn([C@@H]2COC[C@H]2O)nn1	-0.537	0.593 (inactive)	-0.144 (inactive)	-0.0105 (inactive)	-0.525 (inactive)	0.836 (inactive)	0.973 (inactive)	0.741 (inactive)	-1.6	0.0264
CC(C)=CCCC(C)=CCON=C1C[C@@H](O)[C@@H](O)[C@@H]2[C@@H]3C(=O)N([C@@H](C)c4ccccc4)C(=O)[C@@H]3CC[C@@H]12	-0.243	0.408 (inactive)	-0.32 (inactive)	-0.0515 (inactive)	0.283 (inactive)	-0.471 (inactive)	-0.464 (inactive)	-0.131 (inactive)	-0.249	-0.0476
COc1cccc([C@H]2Oc3ccc(OC)cc3C(=NO[C@@H](C)c3cc(-c4c(C)cc(C)cc4C)no3)[C@@H]2O)c1	-0.406	1.18 (inactive)	0.0117 (inactive)	-2.77 (inactive)	0.523 (inactive)	1.96 (inactive)	0.243 (inactive)	-1.43 (inactive)	-0.116	-0.336
CC(C)=CCCC(C)=CCON=C1C[C@@H](O)[C@@H](O)[C@@H]2[C@@H]3C(=O)N(Cc4ccc5c(c4)OCO5)C(=O)[C@@H]3CC[C@H]12	0.659	0.522 (inactive)	-0.503 (inactive)	-0.108 (inactive)	0.437 (inactive)	1.01 (inactive)	0.454 (inactive)	0.0551 (inactive)	-0.402	-0.144
COc1ccc(COC(=O)NN=C2C[C@@H](O)[C@@H](O)[C@@H]3[C@@H]4C(=O)N(C[C@@H]5CCCO5)C(=O)[C@@H]4CC[C@@H]23)cc1	-0.407	0.443 (inactive)	0.075 (inactive)	-0.367 (inactive)	0.328 (inactive)	0.513 (inactive)	1.02 (inactive)	1.11 (inactive)	0.115	-0.0559
COC(=O)[C@H](C)NC(=O)CCC1CC(OC(=O)NCCc2ccc(F)cc2)CC2(CCCC(COC(=O)NCc3ccccc3)O2)O1 (stereo not given in full)	0.445	1.45 (inactive)	1.05 (inactive)	0.152 (inactive)	0.119 (inactive)	1.02 (inactive)	0.0734 (inactive)	-0.445 (inactive)	1.07	-0.0601
CCN1C(=O)[C@H]2[C@H]3[C@H](O)[C@H](O)CC(=NO[C@@H]4O[C@H](COC(C)=O)[C@@H](OC(C)=O)[C@H](OC(C)=O)[C@H]4OC(C)=O)[C@@H]3CC[C@H]2C1=O	-1.15	0.902 (inactive)	-0.974 (inactive)	-0.0673 (inactive)	-0.136 (inactive)	0.164 (inactive)	1.22 (inactive)	1.44 (inactive)	-1.03	1.92
C#CCCCON=C1C[C@@H](O)[C@@H](O)[C@@H]2[C@@H]3C(=O)N(C4CCCCC4)C(=O)[C@@H]3CC[C@@H]12	-0.673	-3.17 (inactive)	-0.0738 (inactive)	-1.65 (inactive)	0.164 (inactive)	-1.88 (inactive)	0.587 (inactive)	0.311 (inactive)	0.321	-0.392
CCN1C(=O)[C@H]2[C@H]3[C@H](O)[C@H](O)CC(=NOCC(C)C)[C@H]3CC[C@H]2C1=O	-0.259	-0.36 (inactive)	-0.929 (inactive)	-0.649 (inactive)	-0.225 (inactive)	-0.117 (inactive)	0.645 (inactive)	0.568 (inactive)	-0.971	-0.122

— PubChem BioAssay
